# Data: PubChem BioAssay AID1222 (Sanford-Burnham Center for Chemical Genomics, 2008)
# Screen size: about 190,000 compounds; fewer than 10 were called active. These entries were drawn from the full list. Potency and affinity values are given separately. Values without a mark were called inactive.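 Rule for the calls: active = EC50 below 50 µM in the dose-response confirmation; inactive = the rest.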
# Assay: rescue of cells from ER stress-induced death, primary screen, 384-well, CSM14.1, thapsigargin, ATP luminescence (AID 1222);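 note: death triggered by thapsigargin at about 15 µM added after 2 h compound pretreatment; cell ATP read after overnight thapsigargin exposure of roughly 18 to 22 hours; reference of the scale not given here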
# Details: CSM14.1 thapsigargin-induced death rescue, at 20 µM, stronger effect = higher value
row,SMILES,cellular ATP content (survival)
1,Cc1ccccc1OCc1nnc(SCC(=O)Nc2ccc3nc(SCC(=O)Nc4ccccc4)sc3c2)n1C,-0.5%
2,COc1cc(NC(=O)CN2c3cccc4cccc(c34)S2(=O)=O)cc(OC)c1OC,-1%
3,C=CCn1c(=O)c(C(=O)OCC)c(O)c2ccccc21,-1.4%
4,CC(C)c1ccc(N2C(=O)CSC23C(=O)N2CCCc4cccc3c42)cc1 (stereo unspecified),-0.3%
5,O=C1CCc2cc(S(=O)(=O)NC(Cc3ccccc3)C(=O)NC3CCCCC3)ccc2N1 (stereo unspecified),0%
6,Cc1ccc(CCNC(=O)C2CCN(C(=O)N(C)C)CC2)cc1,-1.1%
7,CCOC(=O)CC1ON(C)C(=O)N1c1ccc(Cl)cc1Cl (stereo unspecified),0.4%
8,COc1cc(/C=N/Nc2nc(Nc3ccccc3)nc(N3CCCCC3)n2)ccc1OCC(=O)O,-1.5%
9,COCCN(C(=O)Cc1cccs1)C(C(=O)NC1CCCC1)c1ccc(OC)c(OC)c1 (stereo unspecified),-1%
10,Cc1ccc(-c2nnc(CSc3nnc(COc4cccc5ccccc45)n3-c3ccccc3)o2)cc1,0.6%
11,CC(C)=CCN1CCN(Cc2ccc(C)s2)CC1CCO (stereo unspecified),0.8%
12,c1cnc2c(SCc3ccc(-c4nnco4)cc3)cccc2c1,-0.4%
13,CC(=O)Nc1nc2ccc(NC(=O)c3ccco3)cc2s1,-5.6%
14,O=C1OC(Cc2ccccn2)C(=O)C1=C1SCCS1 (stereo unspecified),-2.9%
15,O=C(c1ccc(Cl)c(S(=O)(=O)N2CCCCCC2)c1)N1CCN(c2ccccc2O)CC1,0.3%
16,NS(=O)(=O)c1ccc(CCNC(=O)CN2CCN(c3cccc(Cl)c3)CC2)cc1,-2.9%
17,Cn1c(N)c(C(=O)COC(=O)c2ccnc3ccccc23)c(=O)n(C)c1=O,-2.1%
18,O=C1CCCN1CCCN1C(=O)N[C@@H](Cc2ccccc2)C1=O,2%
19,Cc1cc(C)cc(OCC(=O)NNC(=O)C2CCCO2)c1 (stereo unspecified),-0.3%
20,CC1CCCC(NC(=O)COC(=O)Cc2ccsc2)C1C (stereo unspecified),-1.7%
21,Cc1ccc(CSCc2nnc(SCC(=O)N3CCN(c4ccccc4)CC3)n2C)cc1,2%
22,N#Cc1ccccc1Cn1cc(/C=C/[N+](=O)[O-])c2ccccc21,4%
23,O=C(CCn1nnc2ccccc21)Nc1nnc(-c2ccccc2F)s1,0.6%
24,Cc1ccc(C)c(N2CCN(C(=O)COc3cc(=O)n(C)c4ccccc34)CC2)c1,-0.1%
25,Cc1ccc(CNC(=O)C(=O)NCC2OCCN2C(=O)c2cccs2)cc1 (stereo unspecified),-0.2%
26,CCN1C=C(Cc2ccc(OC)cc2)C2=C(C1)C(c1ccc(OC)cc1)C(C#N)=C(N)O2 (stereo unspecified),-1.8%
